Measurements taken from PubChem BioAssay (NCATS).
Values joined by “and” are separate entries in the source; they are usually repeats but may differ in a detail not shown here. Identical values can stand only once. Records with an inconclusive call do not appear. Active and inactive are the calls of the source. The call rests on the fitted dose curve; in most records, active means well fitted inhibition curve with a large enough effect; inconclusive means small, poorly fitted or top-dose-only effect; inactive means flat fitted curve, though single readings scatter.

Assays:
CRL-7250 [1] = test: Cytotoxic Profiling of Annotated Libraries Using Quantitative High-Throughput Screening (AID 1296008); conditions: Five cell lines viability, CellTiter-Glo ATP luminescence, 48-72 h; max response: active compounds read low; on max response: on the % scale 0 is the no-effect control and ±100 the full control effect
In short: (§1)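 Cells exposed to compounds for 48 or 72 hr at 37 degrees Celsius. Viability read as ATP-coupled luminescence with CellTiter-Glo after 10 min at room temperature.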

KB-3-1 = test: as above; conditions: Five cell lines viability, CellTiter-Glo ATP luminescence, 48-72 h; max response: active compounds read low
In short: as §1

NIH3T3 = test: as above; conditions: Five cell lines viability, CellTiter-Glo ATP luminescence, 48-72 h; max response: active compounds read low
In short: as §1

MCC-13 = test: qHTS assay to identify novel small-molecules to repurpose for Merkel cell carcinoma treatment (AID 1296009); conditions: MCC and control cell lines, CellTiter-Glo viability, 72 h; series mostly up to 46 µM
In short: (§2)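 Cells were treated for 72 hr at 37 degree celsius with compounds in 8- or 11-point dose response. Viability was read by CellTiter-Glo luminescence, normalized to no-cell (cytotoxicity) and DMSO controls.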

MKL-1 = test: as above; conditions: MCC and control cell lines, CellTiter-Glo viability, 72 h; series mostly up to 46 µM
In short: as §2

MKL-2 = test: as above; conditions: MCC and control cell lines, CellTiter-Glo viability, 72 h; series mostly up to 46 µM
In short: as §2

UISO = test: as above; conditions: MCC and control cell lines, CellTiter-Glo viability, 72 h; series mostly up to 46 µM
In short: as §2

HEK293 = test: Cytotoxic Profiling of Annotated Libraries Using Quantitative High-Throughput Screening (AID 1296008); conditions: Five cell lines viability, CellTiter-Glo ATP luminescence, 48-72 h; max response: active compounds read low; on max response: on the % scale 0 is the no-effect control and ±100 the full control effect
In short: as §1

HaCat [2] = test: as above; conditions: Five cell lines viability, CellTiter-Glo ATP luminescence, 48-72 h; max response: active compounds read low
In short: as §1

MCC-26 = test: qHTS assay to identify novel small-molecules to repurpose for Merkel cell carcinoma treatment (AID 1296009); conditions: MCC and control cell lines, CellTiter-Glo viability, 72 h; series mostly up to 46 µM
In short: as §2

HACAT [3] = test: as above; conditions: MCC and control cell lines, CellTiter-Glo viability, 72 h; at 44.8 µM (top of the series) unless noted
In short: as §2

PC49 = test: qHTS profiling for inhibitors of Plasmodium falciparum proliferation (AID 504749); conditions: P. falciparum in erythrocytes, SYBR Green DNA, 72 h; series mostly up to 28.7 µM
In short: (§3)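 P. falciparum-infected erythrocytes (0.3% parasitemia, 2.5% hematocrit) incubated with compound 72 h at 37 C, 5% CO2. Parasite DNA detected by SYBR Green after lysis, overnight at room temperature; normalised to 0.29 uM artemisinin and DMSO.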

SC27B = test: as above; conditions: P. falciparum in erythrocytes, SYBR Green DNA, 72 h; series mostly up to 28.7 µM
In short: as §3

TAB109 = test: as above; conditions: P. falciparum in erythrocytes, SYBR Green DNA, 72 h; series mostly up to 28.7 µM
In short: as §3

TAB113 = test: as above; conditions: P. falciparum in erythrocytes, SYBR Green DNA, 72 h; series mostly up to 28.7 µM
In short: as §3

TAB165 = test: as above; conditions: P. falciparum in erythrocytes, SYBR Green DNA, 72 h; series mostly up to 28.7 µM
In short: as §3

W2 = test: as above; conditions: P. falciparum in erythrocytes, SYBR Green DNA, 72 h; series mostly up to 28.7 µM
In short: as §3

CRL-7250 [4] = test: qHTS assay to identify novel small-molecules to repurpose for Merkel cell carcinoma treatment (AID 1296009); conditions: MCC and control cell lines, CellTiter-Glo viability, 72 h; at 44.8 µM (top of the series) unless noted
In short: as §2
Further: nearly all actives have a fitted effect of over 60% in size.
Potency means the concentration at half of the fitted maximal effect.

CCCCOC(=O)c1ccccc1C(=O)OCc1ccccc1
inactive: max response (CRL-7250 [1]) -23.3% | max response (KB-3-1) -13.6% | max response (NIH3T3) -6.85% | Potency (MCC-13) | Potency (MKL-1) | Potency (MKL-2) | Potency (UISO)

CC[C@@H]1[C@@H](C)O[C@@](O)([C@@H](C)[C@H](O)[C@H](C)[C@H]2OC(=O)C=CC=C[C@@H](C)[C@@H]([C@@H](C)[C@@H](O)[C@H](C)[C@@]3(O)C[C@H](O[C@H]4C[C@H](O)[C@H](O)[C@H](C)O4)[C@H](CC)[C@@H](C)O3)OC(=O)C=CC=C[C@@H]2C)C[C@H]1O[C@H]1C[C@H](O)[C@H](O)[C@H](C)O1
active: Potency (HEK293) 1.18 µM | Potency (HaCat [2]) 3.32 µM | Potency (KB-3-1) 5.9 µM | Potency (NIH3T3) 1.66 µM | Potency (MCC-13) 16.6 µM | Potency (MKL-1) 14.8 µM | Potency (UISO) 8.33 µM

O=[N+]([O-])c1c2ccccc2cc2ccccc12
active: Potency (UISO) 42.8 µM
inactive: max response (HEK293) -16% | max response (HaCat [2]) 3.41% | max response (KB-3-1) -16.7% | max response (NIH3T3) -10.2% | Potency (MCC-13) | Potency (MCC-26)

COc1nn(CSP(=S)(OC)OC)c(=O)s1
active: Potency (HEK293) 21.7 µM | Potency (MKL-1) 24.3 µM | Potency (MKL-2) 24.3 µM | Potency (UISO) 38.6 µM
inactive: outcome (HaCat [2]) | max response (KB-3-1) -23.4% | max response (NIH3T3) -0.106% | outcome (HACAT [3]) inactive [at 92 µM]

CC(C)NC(C)Cc1ccc(I)cc1 (centres undefined)
active: Potency (W2) 10.7 µM
inactive: Potency (PC49) | Potency (SC27B) | Potency (TAB109) | Potency (TAB113) | Potency (TAB165) | max response (KB-3-1) 2.96%

COc1ccc(CCN2CCN(CCCc3ccccc3)CC2)cc1OC
inactive: outcome (CRL-7250 [4])

CCCN1CCC[C@H](c2cccc(O)c2)C1
active: Potency (W2) 15.1 µM
inactive: Potency (PC49) | Potency (SC27B) | Potency (TAB109) | Potency (TAB113) | Potency (TAB165) | max response (KB-3-1) 0.305%

C[N+](C)(C)CC(=O)O
inactive: max response (HaCat [2]) 3.56% | max response (KB-3-1) -11.7% and 3.15%

O=[N+]([O-])c1cc([N+](=O)[O-])c2ccccc2c1
inactive: outcome (HaCat [2]) | max response (KB-3-1) -6.84% | max response (NIH3T3) 4.23% | outcome (HACAT [3]) inactive [at 92 µM] | Potency (MCC-13) | Potency (MKL-1) | Potency (MKL-2)

CC(C)CCCC(C)CCCC(C)CCCCC(C)CCCC(C)CCCC(C)C (centres undefined)
inactive: outcome (CRL-7250 [4])

CCCCCCCCc1ccc(O)cc1
inactive: max response (KB-3-1) -0.951% | Potency (MCC-13)
active: Potency (HaCat [2]) 24.6 µM

CNCc1ccc(-c2[nH]c3cc(F)cc4c3c2CCNC4=O)cc1
inactive: outcome (CRL-7250 [4])

COC[C@H]1OC(=O)c2coc3c2[C@@]1(C)C1=C(C3=O)[C@@H]2CC[C@H](O)[C@@]2(C)C[C@@H]1OC(C)=O
active: Potency (NIH3T3) 16.6 µM | Potency (MKL-2) 8.33 µM
inactive: max response (HaCat [2]) -14.2% | max response (KB-3-1) -14.9% | Potency (MCC-13) | Potency (MCC-26)

C[C@]12CC[C@H](O)CC1=CC[C@@H]1[C@H]2CC[C@]2(C)C(c3cccnc3)=CC[C@H]12
inactive: outcome (CRL-7250 [4]) inactive [at 17.4 µM]

c1cc2ccc3cccc4ccc(c1)c2c34
inactive: max response (KB-3-1) -15.2% | max response (NIH3T3) -19.4% | Potency (MCC-13) | Potency (MKL-1) | Potency (MKL-2) | Potency (UISO)

CN[C@@H]1C[C@@H](c2ccc(Cl)c(Cl)c2)c2ccccc21
active: Potency (W2) 4.78 µM
inactive: Potency (TAB113) | max response (KB-3-1) -9.15%

c1ccc(C2(c3ccccc3)CC2C2=NCCN2)cc1 (centres undefined)
inactive: Potency (PC49) | Potency (SC27B) | Potency (TAB109) | Potency (TAB113) | Potency (TAB165) | max response (KB-3-1) -1.25%

CCc1c(C)[nH]c2c1C(=O)C(CN1CCOCC1)CC2 (centres undefined)
inactive: outcome (CRL-7250 [4])

Nc1ccc(N=Nc2ccccc2)cc1
inactive: max response (KB-3-1) -15.1% | Potency (MCC-13) | Potency (MKL-1)
active: Potency (NIH3T3) 6.86 µM

NC(=O)CN1CC(O)CC1=O (centres undefined)
inactive: Potency (PC49) | Potency (SC27B) | Potency (TAB109) | Potency (TAB113) | Potency (TAB165) | Potency (W2) | max response (KB-3-1) 3.82%

CCO/N=C(\CC)C1=C(O)CC(c2c(C)cc(C)cc2C)CC1=O (centres undefined)
inactive: max response (HaCat [2]) -8.94% | max response (KB-3-1) -11.8% | max response (NIH3T3) -12.4% | Potency (MCC-13) | Potency (MCC-26) | Potency (MKL-1) | Potency (UISO)

CCCCc1ccc(C(=O)O)nc1
inactive: Potency (PC49) | Potency (SC27B) | Potency (TAB109) | Potency (TAB113) | Potency (TAB165) | Potency (W2) | max response (KB-3-1) 2.2%

CC(C)(C)C(O)/C=C/c1ccc2c(c1)OCO2 (centres undefined)
inactive: outcome (CRL-7250 [4])

Clc1ccc2ncc(-c3cccc(NC4CNC4)n3)n2c1
inactive: outcome (CRL-7250 [4])

COc1ccccc1N1CCN(CC(O)COc2cc(OC)c(OC)c(OC)c2)CC1 (centres undefined)
inactive: outcome (CRL-7250 [4])
